Screening data (PubChem)
KDM5B inhibitor = blocks human KDM5B histone demethylase activity; KDM5B demethylase, FDH-coupled NADH fluorescence (FDH is formaldehyde dehydrogenase); actives 2.6% (n = 220,000); Potency, µM (series often up to 57.7 µM), hits mostly inhibitors; active = well fitted inhibition curve with a large enough effect; note: nearly all actives have a fitted effect of over 70% in size
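Inhibition is measured as reduced NADH fluorescence generation from FDH coupling to formaldehyde release. Truncated KDM5BΔAP at 200 nM final acts on H3K4me3 peptide (12.5 µM in substrate mix) in pH 7.5 HEPES buffer with Tween-20, 30 min, room temperature.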
Of the large screens only hits and unclear results are named; the others gave an inactive call. This excerpt belongs to a sample that is enriched for hits.

O=C(c1ccccc1F)N1CCCC2(C1)C(=NC1CCCC1)NC(=O)N2c1cccnc1 (configuration not stated)	none
O=C(CN(Cc1cccs1)CC1CCCO1)Nc1cccc(F)c1 (configuration not stated)	none
CC1(c2ccccc2)N(Cc2ccccc2)C(=O)OC12CCN(C(=O)c1cccc(O)c1)CC2 (configuration not stated)	none
COc1ccc(C(=O)Nc2ccc(-c3noc([C@@H]4CCCN4Cc4ccc(Cl)cc4)n3)cn2)cc1	KDM5B inhibitor 32µM
O=C1CCN(C(=O)C2CCC2)CCCC(C(=O)N2CCN(c3ccccn3)CC2)CCN1 (configuration not stated)	KDM5B inhibitor 22.4µM
Cn1ccc(NC(=O)[C@@H]2C[C@@H](c3ccc(F)cc3)N(Cc3ccccc3)C2)n1	none
Cc1noc(C)c1CC(=O)N1CCC[C@H](n2c(=O)n(C)c3cccnc32)C1	none
O=C1CN(Cc2ccc(-c3cccs3)cc2)CCN1c1ccc(Cl)nn1	KDM5B inhibitor 79µM
CC(C)c1noc(-c2cccn3c(CNC(=O)c4c(F)cccc4F)nnc23)n1	KDM5B inhibitor 28µM
COC(=O)CNC(=O)c1cc(C)cc(C)c1	none
O=C(OCCOc1ccccc1F)c1n[nH]c(=O)c2ccccc12	none
COc1cccc(C(=O)NCc2ccc(C)cc2)c1	none
Brc1ccc(-c2nnc3ccc(SCc4ccco4)nn23)cc1	none
O=C(NC1CCCCCC1)c1ccc2c(c1)sc1nc(-c3ccc(F)cc3)cn12	none
COC[C@@H]1[C@H](NC(=O)c2ccc(-n3cccn3)cc2)[C@@H]2CCO[C@H]12	none
Clc1ccc(CN2CCC[C@H]2c2nc(-c3ccc(N4CCOCC4)nc3)no2)cc1	KDM5B inhibitor 35µM
COc1ccnc(-c2nnc3ccc(N4CCc5ccccc5CC4)nn23)c1	KDM5B inhibitor 32µM
CCNC(=S)N/N=C1\CC2CC=CC12 (configuration not stated)	none
Nc1cccn2nc(-c3ccccc3)nc12	KDM5B inhibitor 28.2µM
COc1ccccc1NC(=O)c1ncoc1-c1cccc(Cl)c1	none
COCc1ccc2c(c1)c(OC(C)(C)C(=O)NCc1ccncc1)nn2Cc1cccnc1	none
COCCc1nc(CNC(=O)C(c2cccc(F)c2)N(C)C)no1 (configuration not stated)	KDM5B inhibitor 22.4µM
CN(C)CC(=O)Nc1ccc2n(c1=O)C[C@H]1C[C@@H]2CN(C(=O)c2ccc3ccccc3c2)C1	none
Cc1ccc(-c2nc3c4c(-c5ccccc5)c(-c5ccccc5)oc4ncn3n2)cc1	none
Clc1ccc(-c2ccc(CNc3ncn[nH]3)o2)c(Cl)c1	none
CN1CCC2(C1)CN(Cc1ccccc1)c1ccc(C(=O)NCCOc3ccccc3)cc12 (configuration not stated)	KDM5B inhibitor 28.2µM
COCC(=O)Nc1ccc(-c2noc([C@@H]3CCCN3Cc3ccc(F)cc3)n2)cn1	none
CCCCCc1ccc(-c2ccc(C(C)=O)cc2)cc1	none
Nc1nc(CN2CCN(C(=O)c3ccc(Cl)c(Cl)c3)CC2)nc2ccccc12	none
Cc1cccc(CN2CCn3c(nnc3[C@@H]3C[C@@H](O)CN3Cc3ccccc3)C2)c1	none
CN(C)c1ccc(-c2nnnn2[C@H]2CO[C@H]3[C@@H]2OC[C@@H]3NC(=O)Nc2ccc(Oc3ccccc3)cc2)cc1	KDM5B inhibitor 13µM
Cc1cc(C)c(NC(=O)c2cc(=O)c3ccccc3o2)c(Cl)c1	none
CNC(=O)NC(=O)CSc1cc(C)c2ccccc2n1	none
CCc1nc2ccccc2c(C(=O)OCC(=O)NCC(F)(F)F)c1C	none
COCc1nc2nc(-c3ccccc3)c(-c3ccc(O)c(F)c3)cc2n1C	none
CC(C)c1noc(-c2cn(C3CCCN(C(=O)c4cccc(F)c4)C3)nn2)n1 (configuration not stated)	none
O=C(C1COc2ccccc2O1)N1CCc2onc(-c3cccc(F)c3)c2C1 (configuration not stated)	none
O=C(/C=C/c1ccc(F)cc1)NCCc1ccccn1	none
COCC1CN(C2CCC2)CC12CCN(C(=O)C1CCC1)CC2 (configuration not stated)	none
Cc1nc2ncccn2c1C(=O)N1CCNCC(C(=O)O)C1 (configuration not stated)	KDM5B inhibitor 22µM
Cc1ccc(NC(=O)Cn2ccn3nc4c(c3c2=O)CCCCC4)cc1C	none
COc1cccc(NC(=O)C(=O)c2c(C)[nH]c3ccccc23)c1	none
O=C(c1cccs1)N1CCc2[nH]nc(-c3cccc(F)c3)c2C1	none
CN(C)c1ccc(-c2ccnc(N[C@H]3CO[C@H]4[C@@H]3OC[C@H]4OC(=O)NC3CCCCC3)n2)cc1	KDM5B inhibitor 32µM
CC1CCCCN1C(=O)CSc1nnc2c(n1)[nH]c1ccc(F)cc12 (configuration not stated)	none
CCCCNc1nc(-c2ccncc2)nc2ccccc12	none
CC(C)(C)OC(=O)N/N=C/c1ccc(Cl)c(Cl)c1	none
COc1ccc(NC(=O)CCc2c(C)c3ccc(C)cc3oc2=O)cc1O	none
O=C(Nc1ccc(F)cc1F)c1ccn(Cn2nnc(-c3ccccc3)n2)n1	none
COCCn1cnc2c1c(=O)n(Cc1cccc3ccccc13)c(=O)n2Cc1ccccc1	none
CCc1ccc(C(=O)c2sc(Nc3cccc(Cl)c3)nc2N)cc1	none
Cc1nc2ncccn2c1C(=O)N[C@H]1[C@H]2CCO[C@H]2[C@@H]1N(C)C	KDM5B inhibitor 32µM
CC(=O)NCCC(=O)N1CCOc2c(O)cc(-c3cccc(Cl)c3)cc2C1	none
CN1C(=O)Cc2cc(C(=O)NC3CCCCCC3)ccc21	none
COc1ccc(CCN2C(=O)O[C@@H]3CN(c4nc(C)cc(C)n4)C[C@@H]32)cc1	KDM5B inhibitor 18µM
N#Cc1ccc(NC(=O)c2ccc3c(c2)OCCCO3)cc1	none
COc1ccc(OC)c(CNC(=O)c2ccc(-c3ccc(N4CCSCC4)nc3)cc2)c1	none
COc1ccc(Cn2c(CO)cnc2SCC(=O)NCc2ccc(F)cc2)cc1	none
CC(Sc1cc(C(=O)NC2CC2)c2ccccc2n1)C(=O)N1CCOCC1 (configuration not stated)	none
COCc1ccc2c(c1)c(OC(C)(C)C(=O)N1CCOCC1)nn2Cc1cccnc1	none
CCCc1noc(-c2cccn3c(CNC(=O)Cc4ccccc4OC)nnc23)n1	none
CCn1cc(C(=O)NC(C)C(=O)Nc2ccc(C)cc2F)c(C)n1 (configuration not stated)	none
O=C(CCc1ncc(-c2ccc(Cl)cc2)o1)NC12CC3CC(CC(C3)C1)C2	none
COC(=O)c1ccccc1C(=O)OCC(=O)c1ccccc1	none
CCCc1cc(=O)oc2cc(OCC(=O)c3ccc(OC)cc3)ccc12	none
Fc1cccc(-c2nc3cc(Cl)ccc3o2)c1	none
COc1ccc(CNC(=O)c2c(C)noc2-c2ccco2)cc1	none
CC(Oc1ccc(C(=O)c2ccccc2)cc1)C(=O)N1CCc2ccccc21 (configuration not stated)	none
O=C1CCN(C(=O)C2CCCCC2)CCCC(c2nc(-c3cccnc3)no2)CCN1 (configuration not stated)	none
